Measured values from PubChem BioAssay (NCI).
About 79,000 compounds went through this panel and 15% of them were active in at least one assay; those are over-represented in the sample as a whole. Active and inactive are the calls of the source. No stated cut-off is given here; in the data, active means growth inhibition above about 70%; inactive means the rest.

Assay: NCI Yeast Anticancer Drug Screen. Data for the wt1 strain (AID 149);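 further: 0% = growth of vehicle-treated wt1 cultures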
Details: S. cerevisiae wt1 strain (SPY 50644) growth inhibition, active compounds read high
Experimental: Growth inhibition of yeast strains with defined genetic alterations is measured as a screen for potential anti-cancer activity. Selected strains with alterations in DNA damage repair or cell cycle control were exposed to compounds and growth inhibition was measured relative to vehicle treated controls. The strain used in this assay is wt1

Measured: growth inhibition

O=C(NCCCNCCCNC(=O)c1cc(-c2ccccc2)nc2ccccc12)c1cc(-c2ccccc2)nc2ccccc12
inactive: at 1.2 µM -1% | at 3.7 µM -1% | at 11.0 µM -3% | at 33.0 µM -2% | at 100.0 µM -5%

CCS(=O)(=O)c1ccc(/C=C/C=N/NC(=S)NCC(C)C)cc1
inactive: at 1.2 µM 0% | at 3.7 µM -3% | at 11.0 µM 5% | at 33.0 µM -4% | at 100.0 µM 4%

Cc1ccc(C2C(Cl)C(=O)N2n2cnc3ccccc3c2=O)cc1 (stereo not given)
inactive: at 1.2 µM 8% | at 3.7 µM 14% | at 11.0 µM 19% | at 33.0 µM 6% | at 100.0 µM 6%

N#CC(C(=O)Nc1ccccc1)C1=C(Cl)C(=O)c2ccccc2C1=O (stereo not given)
active: at 11.0 µM 95% | at 33.0 µM 97% | at 100.0 µM 96%
inactive: at 1.2 µM -23% | at 3.7 µM 12%

Cc1cc(CO)c(O)c(CNCc2cc(C)cc(CO)c2O)c1
inactive: at 1.2 µM 24% | at 3.7 µM 15% | at 11.0 µM 25% | at 33.0 µM 38%
active: at 100.0 µM 98%

CC1CCN(CCC(=O)c2ccc(Cl)cc2)CC1
inactive: at 1.2 µM -1% | at 3.7 µM -1% | at 11.0 µM -1% | at 33.0 µM 7% | at 100.0 µM 16%

Nc1nc(-c2cccnc2)cc(-c2cc(-c3cccnc3)nc(N)n2)n1
inactive: at 1.2 µM 0% | at 3.7 µM -1% | at 11.0 µM -1% | at 33.0 µM -2% | at 100.0 µM -2%

CC(C(=O)N1C(=O)N(C(=O)[C@H](C)C(O)c2ccccc2)[C@H](c2ccccc2)[C@H]1c1ccccc1)[C@@H](O)c1ccccc1 (stereo not given in full)
inactive: at 1.2 µM 1% | at 3.7 µM -1% | at 11.0 µM -2% | at 33.0 µM 17% | at 100.0 µM 36%
